# Screening results from PubChem BioAssay.
# D1 ag – Allosteric Agonists of the Human D1 Dopamine Receptor: qHTS; D(1A) dopamine receptor (Homo sapiens), P21728; HEK293 T-REx D1 cells, calcium flux, agonist mode; activation, % at 2 µM; hit rate 1% among 360,000; AID 504660, 2011; in the data active means activation above about 30%
#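 Inducible HEK293 T-REx D1 cells, force-coupled to calcium signalling, were plated at 4000 cells/well with tetracycline and held overnight at 30 C. After no-wash calcium dye loading, compound-evoked calcium rise over 180 s flagged agonists.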
# DRD3 agonist – qHTS of D3 Dopamine Receptor Agonist: qHTS. max activation, %. AID 652048, 2013. D3R DiscoveRx beta-arrestin cells, luminescence, 90 min. hit rate 0.58% among 410,000; in the data active means max activation above about 30%
# Target sequence (P35462 whole entry, looked up): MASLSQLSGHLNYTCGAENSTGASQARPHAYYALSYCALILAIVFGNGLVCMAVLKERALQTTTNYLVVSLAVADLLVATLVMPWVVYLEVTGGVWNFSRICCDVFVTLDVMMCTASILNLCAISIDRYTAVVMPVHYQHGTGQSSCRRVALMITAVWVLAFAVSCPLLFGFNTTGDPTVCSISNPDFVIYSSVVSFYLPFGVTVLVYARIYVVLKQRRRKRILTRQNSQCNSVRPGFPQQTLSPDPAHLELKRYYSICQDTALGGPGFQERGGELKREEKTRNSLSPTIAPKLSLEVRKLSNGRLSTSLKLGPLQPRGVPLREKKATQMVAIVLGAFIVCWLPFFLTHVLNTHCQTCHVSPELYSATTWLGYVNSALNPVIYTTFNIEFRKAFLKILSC
#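 Agonist-mode cell screen: cells plated at 1500/well and incubated overnight at 37 °C, then exposed to library compounds for 90 min at 37 °C. Detection reagent was added for 30–60 min at room temperature, and luminescence was read.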
# D1 PAM – Potentiators of Human D1 Dopamine Receptor: qHTS; hit rate 0.036% among 360,000; HEK293 TREx D1 cells, calcium flux, dopamine EC20 potentiation; potentiation, % at 10 µM; D(1A) dopamine receptor (Homo sapiens), P21728; AID 504651, 2011; in the data active means potentiation above about 30%
# D1 antagonist – Antagonist of Human D 1 Dopamine Receptor: qHTS. activity change, negative = inhibition, % at 10 µM. hit rate 3.2% among 360,000. D(1A) dopamine receptor (Homo sapiens), P21728. HEK293 TREx D1 cells, calcium flux, dopamine EC80; hits give low values. AID 504652, 2011; in the data active means activity change below about -30%
#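 Kinetic fluorescence of a calcium dye serves as the read-out. D1-expressing Hek293 Trex cells, induced overnight at 30 C, are exposed to compound for 180 s before an EC80 dopamine addition, then read 180 s further.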
# D3 antag – qHTS of D3 Dopamine Receptor Antagonist: qHTS; D3R cells, DiscoveRx beta-arrestin luminescence, antagonist mode; hits give low values; max response, negative = inhibition, %; hit rate 2.5% among 360,000; AID 652054, 2013; in the data active means max response below about -50%; inconclusive means no clear call, values can overlap the other calls
#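 Cells expressing the human receptor were seeded at 1500 cells/well, incubated overnight at 37 degrees C in 5% CO2, then exposed to library compounds with dopamine controls for 90 minutes at 37 degrees C before luminescent detection.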
# Hits are given with their value; n = inactive; u = inconclusive; x = no result shown; ! = repeats disagree. A selection: hits, their analogues and other compounds. The true share with any hit is near 6%.
SMILES,D1 ag,DRD3 agonist,D1 PAM,D1 antagonist,D3 antag
O=C(c1cc(COc2cccc(C(F)(F)F)c2)on1)N1CCC(c2ccncc2)CC1,n,n,n,n,n
Cc1ccc(CSc2c(C)cnc3c2c(=O)n(C)c(=O)n3C)cc1,n,n,n,x,x
Cc1oc(-c2cccs2)nc1CN1CCN(CC(C)C)C(CCO)C1 (centres undefined),n,n,n,n,n
CC(C)NC(=O)CN1CCN(c2ncccn2)CC1,n,n,n,n,-54
O=C(N/N=C/c1sc(=O)[nH]c1-[n+]1ccccc1)c1ccccc1[O-],n,n,n,n,n
CC(C)CN(C[C@@H](OP(=O)(O)O)[C@H](Cc1ccccc1)NC(=O)O[C@H]1CCOC1)S(=O)(=O)c1ccc(N)cc1,x,n,x,x,x
O=C(Nc1c(C(=O)c2ccc(F)cc2)oc2ccccc12)c1cc(-c2ccccc2)on1,n,n,n,n,x
CC1=NOC(=O)/C1=C/c1ccc(-c2ccc(Cl)cc2)o1,n,x,n,n,x
Cc1ccccc1CNC(=O)CN1CCSc2ccccc21,n,n,n,-31,x
COc1ccc(NC(=O)c2nc[nH]c2C(=O)NCc2ccccc2)cc1,n,56.8,n,n,n
CSc1nc(N)c(C#N)c(-c2ccc(Cl)cc2)c1C#N,n,n,n,-32.2,n
Cc1cc(NC(=O)/C=C/c2cccc(F)c2)n(-c2nc3ccccc3[nH]2)n1,n,n,n,n,n
Cc1ccccc1CNC(=O)C1CCCN(c2nnc(C)c3c(C)n(-c4ccccc4)nc23)C1 (centres undefined),n,n,46,n,n
COc1ccccc1NC(=O)c1cc(Br)ccc1Cl,n,n,n,-35,n
O=C(CSc1nc2[nH]c(=O)cc(O)c2s1)Nc1cccc(Br)c1,n,n,n,n,n
Cc1ccc(S(=O)(=O)c2nc(-c3ccccc3Cl)oc2N2CCCCCC2)cc1,n,n,n,n,x
CCCCN(CC)S(=O)(=O)c1ccc(C(=O)Nc2nnc(COC)o2)cc1,n,n,n,n,-65.0
Cn1c(-c2ccccc2)cnc1NCc1ccccc1O,n,n,n,n,x
NC(=O)[C@@H]1CCCNc2c(I)cc([N+](=O)[O-])cc2C(=O)N[C@@H](CCCN=C(N)N)C(=O)N[C@@H](CCCN=C(N)N)C(=O)N1,n,x,n,-39,x
CCc1nn(CC(=O)NCC(C)c2ccccc2)c(=O)c2cc3c(OC)cccc3n12 (centres undefined),n,n,n,n,x
CCC(CC)C(=O)Nc1ccncc1,n,x,n,-46,x
CCOc1ccc(NS(=O)(=O)c2c(C)nc3sc(CC)nn3c2=O)cc1,n,n,n,n,-52.6
O=C(COc1ccc(F)cc1)Nc1ccc(OCc2cc(=O)n3ccsc3n2)cc1,n,n,n,n,x
COc1ccc2cc3cc(C(=O)NCCc4ccccc4)sc3nc2c1Cl,n,n,n,n,x
CCOC(=O)C(CC)n1nc(C)c2c(C)n(-c3ccc(C)cc3)nc2c1=O (centres undefined),n,n,n,-48,x
SMILES,D1 ag,DRD3 agonist,D1 PAM,D1 antagonist,D3 antag
O=S(=O)(NCCC1CC1(Cl)Cl)c1ccc(Cl)cc1 (centres undefined),n,n,n,-38,n
Cn1c(N=Nc2ccccc2)nc2ccccc21,n,n,n,n,n
COc1ccc(NC(=O)COC(=O)C2CCCCC2)c([N+](=O)[O-])c1,n,n,n,n,n
O=C(Nc1ccc(Cl)cc1)c1ccc(-n2cnnc2)cc1,n,n,n,n,x
CC1CC(C)CN(C(=O)C2CCCN(c3ncnc4c3nc3n4CCCCC3)C2)C1 (centres undefined),n,n,n,n,n
CCOCCCNC(=O)C1CCCN(Cc2nc(-c3ccc(CC)cc3)oc2C)C1 (centres undefined),n,n,n,n,x
Cc1ccc(-n2c(=O)[nH]c3cc(C(=O)NCCc4ccccc4)ccc3c2=O)cc1,n,n,n,n,x
O=C(CN1C(=O)CC(c2ccco2)Sc2ccccc21)Nc1ccc(OC(F)(F)F)cc1 (centres undefined),n,n,n,n,x
OC(CNCCc1ccc(C(F)(F)F)cc1)COc1ccc2ccccc2c1 (centres undefined),106,n,n,n,n
COc1cc(CNc2ncc(-c3ccc(Br)cc3)n2C)cc(OC)c1O,n,n,n,-42,n
O=C(COC(=O)c1cccnc1Nc1ccccc1F)NCCN1C(=O)CSC1=O,n,n,n,n,-57
Cc1ccccc1CC1CCN(CCCNC(=O)Nc2ccccc2)CC1,n,n,n,n,-83
CCCCCOc1ccccc1Cn1c(=O)oc2ccc(C)cc21,n,n,n,-47.9,x
O=C(CN1CCc2ccccc2C1)NCC(=O)Nc1ccc(F)cc1,n,n,n,n,n
Cc1ccc(C)c(OCCOCCN2CC(C)OC(C)C2)c1C (centres undefined),n,n,n,n,-75
N#C/C(=C\c1ccc(N2CCOCC2)o1)C(=O)NCC1CCCO1 (centres undefined),n,n,n,n,-82.0
CC1(C(=O)NS(=O)(=O)c2cccc(Cl)c2)CCN1C(=O)CC1CC1 (centres undefined),x,52,x,x,n
Cc1cc(OCc2cc(C(=O)NCc3csc(C(C)C)n3)no2)cc(C)c1Cl,71,n,n,-41,n
COc1ccc(CCNC(=O)C(=O)NCC(c2ccco2)S(=O)(=O)c2cccs2)cc1 (centres undefined),n,n,n,x,x
COc1cccc(NC(=O)CSc2nc3ccccc3cc2Cc2ccccc2)c1,n,n,n,n,-52.3
Cc1ccc(-n2ncc(C(=O)NCc3ccco3)c2C2CCN(C(=O)OC(C)(C)C)CC2)c(C)c1,n,n,n,n,x
CC1=CC(=O)C=C(C)C1=NOc1ccccc1[N+](=O)[O-],n,n,n,-66,n
CSc1nnc(NC(=O)c2nc(S(=O)(=O)Cc3cccc(C)c3)ncc2Cl)s1,n,n,n,n,-54
Cc1cc(/C=N/NC(N)=S)c(C)n1-c1ccc(Cl)cc1,n,n,n,-51.8,-57.6
Cc1nc2cccnc2n1C1CCN(S(=O)(=O)N(C)C)CC1,n,n,n,-37.2,x
SMILES,D1 ag,DRD3 agonist,D1 PAM,D1 antagonist,D3 antag
C=CCN=c1scc(-c2ccc3c(c2)NC(=O)CO3)n1/N=C(\C)c1ccccn1,n,n,n,n,-53
COc1ccc(C23CC4CC(CC(C4)C2)C3)cc1C(=O)NCCN(C)C,39.4,n,n,n,n
COc1ccc2c(c1)c1c(c(=O)n(Cc3ccccc3)c(=O)n1Cc1cccc(Cl)c1)n2C,n,n,n,n,x
O=C(Cc1cccs1)Nc1nc(-c2ccc(F)cc2F)cs1,n,n,n,-44,n
COc1ccc(-n2nc([N+](=O)[O-])c(=NC3CCN(Cc4ccccc4)CC3)n2O)cc1,n,n,n,n,-51
O=c1oc2cc(Br)ccc2n1CSC1=NCCS1,n,n,n,n,-53
CC(C)OCCCN1C(=O)c2[nH]nc(-c3ccccc3O)c2C1c1cccc(OCc2ccccc2)c1 (centres undefined),n,30.4,n,n,x
Cc1cccc(C)c1NC(=O)c1cc(S(=O)(=O)N2CCc3ccccc32)cn1C,n,n,n,-47,u
